# Measured values: PubChem BioAssay (NCI)
# Compounds without any hit were thinned out: in the full panel of roughly 83,000, 20% have a hit.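 The test compound was applied at a single concentration to cells in 96-well plates for 48 hours, and percent growth was recorded.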 A number with no mark means an inactive call. Calls of active or inactive are those of the source. How the source made its calls: active means growth percent below 10; inactive means the rest.
# Columns and labels:
# Assay in all cases: NCI-60 one-dose screen, 48 h (100 = growth as untreated, 0 = no growth, -100 = all killed)
# [1] = test system: HCT-15 colon; conditions: 10 µM unless noted
# [2] = test system: SNB-75 CNS; conditions: 10 µM
# [3] = test system: SNB-19 CNS; conditions: 10 µM unless noted
# [4] = test system: U251 CNS; conditions: 10 µM unless noted
# [5] = test system: PC-3 prostate; conditions: 10 µM unless noted
# [6] = test system: SK-MEL-5 melanoma; conditions: 10 µM unless noted
# [7] = test system: UACC-62 melanoma; conditions: 10 µM unless noted
# [8] = test system: LOX IMVI melanoma; conditions: 10 µM unless noted
# [9] = test system: SK-MEL-28 melanoma; conditions: 10 µM unless noted
# [10] = test system: EKVX NSCLC; conditions: 10 µM unless noted
# [11] = test system: SN12C renal; conditions: 10 µM unless noted
# [12] = test system: UO-31 renal; conditions: 10 µM unless noted
# [13] = test system: TK-10 renal; conditions: 10 µM unless noted
# [14] = test system: ACHN renal; conditions: 10 µM unless noted
# [15] = test system: CAKI-1 renal; conditions: 10 µM unless noted
# [16] = test system: A498 renal; conditions: 10 µM unless noted
# [17] = test system: CCRF-CEM leukemia; conditions: 10 µM unless noted
# [18] = test system: MOLT-4 leukemia; conditions: 10 µM unless noted
# [19] = test system: SK-MEL-2 melanoma; conditions: 10 µM unless noted
Compound,growth [1],growth [2],growth [3],growth [4],growth [5],growth [6],growth [7],growth [8],growth [9],growth [10],growth [11],growth [12],growth [13],growth [14],growth [15],growth [16],growth [17],growth [18],growth [19]
O=C(Oc1ccccc1[N+](=O)[O-])C1CCCN1C(=O)OCc1ccccc1 (centres undefined),101%,99%,103%,96.8%,97.3%,101%,109%,84.2%,102%,96.7%,98.7%,90.1%,112%,105%,93.7%,95.5%,99.1%,83.5%,
COC(=O)c1cccc2c1N(C)c1c(cccc1C(=O)OC)CC2,97.9%,106%,111%,111%,97.4%,106%,98.7%,87.7%,120%,112%,107%,101%,121%,104%,97.7%,132%,89%,97.4%,
COc1ccccc1CNCCCN1C(=O)c2ccc3c4c(ccc(c24)C1=O)C(=O)N(CCCNCCCCNCCCN)C3=O,-32.1% (active),-79.7% (active),-31.1% (active),-51.8% (active),-1.44% (active),-99.3% (active),-52% (active),1.41% (active),-75.7% (active),-41% (active),-32.8% (active),-1.99% (active),-10.1% (active),,7.3% (active),-58.1% (active),-19.1% (active),-28.4% (active),-54.6% (active)
COc1ccc(C2=CC(c3cc(OC)c(OC)c(OC)c3)NC(=O)N2)cc1OC (centres undefined),27.5%,2.17% (active),38.1%,21.1%,51%,18.5%,44.5%,7.04% (active),40%,35.5%,23.7%,22.8%,12.8%,,5.82% (active),19.3%,6.59% (active),17.9%,20.7%
COc1cc(/C=C/c2cc(/C=C/c3ccc(O)c(OC)c3)n(C(N)=O)n2)ccc1O,4.33% (active),-40.9% (active),4.95% (active),-10.9% (active),-23.5% (active),-33% (active),-47.2% (active),1.48% (active),-24.6% (active),,-5.22% (active),-22.1% (active),4.79% (active),-11.2% (active),,-24.4% (active),-22.9% (active),-33% (active),-52.7% (active)
COc1cc(C2C3=C(COC3=O)Nc3cc4c(cc32)CCC4)cc2c1OCO2 (centres undefined),14.8%,46.3%,42.9%,27.5%,20.4%,-42.4% (active),43.7%,13.9%,59.1%,45.4%,30.9%,53.5%,67.4%,,37.2%,25.6%,10.3%,19.6%,54.4%
C=C[C@@H]1C[C@@H]2Cc3ccccc3N1O2,107%,102%,109%,101%,116%,107%,101%,104%,109%,99.5%,97.5%,102%,108%,110%,97.8%,107%,-50% (active),28.9%,
COC(=O)C1CCCN1C(=O)[C@@H]1CCCN1C(=O)[C@H](Cc1c[nH]c2ccccc12)NC(=S)Nc1cc(C(F)(F)F)cc(C(F)(F)F)c1 (some centres undefined),40%,55.1%,49.7%,35.9%,20.4%,58.1%,63.6%,36.1%,80.9%,49.8%,65.5%,49.7%,56.7%,,33.7%,65.4%,24%,27%,67.5%
O=C([O][Sn]([O]C(=O)c1ccccn1)([c]1ccccc1)[c]1ccccc1)c1ccccn1,81.7%,49.3%,105%,86.3%,93.1%,84.3%,83%,50.6%,98.1%,92.2%,91.3%,82.4%,30.1%,100%,76.5%,101%,18.1%,88.3%,
Nc1nc(=O)c2ccccc2s1,101%,94.1%,104%,111%,99.4%,116%,97.2%,104%,121%,111%,98.9%,78.3%,114%,99.4%,101%,131%,92.2%,103%,
CCCCC(CC)OC(=O)C(Br)CC (centres undefined),105%,90.1%,110%,97.2%,102%,102%,106%,94.1%,103%,105%,115%,93.6%,103%,109%,99%,97.4%,109%,95.4%,
CN(C)CCCC(C#N)c1ccccc1 (centres undefined),103%,88.5%,103%,105%,99.1%,108%,102%,103%,119%,118%,101%,104%,100%,,117%,107%,105%,91.6%,109%
COc1ccc(-c2c(-c3cc(OC)c4c(c3)OCO4)noc2N)cc1,14.2%,25.9%,34.4%,16.4%,25.6%,-54.4% (active),32.7%,15.4%,58.8%,44.6%,,36.1%,54.8%,,38.7%,23.6%,14.1%,4.69% (active),53.4%
Cc1ccc(S(=O)(=O)C2=C3C(=C(c4ccccc4)c4ccccc43)CN(S(=O)(=O)c3ccc(C)cc3)C2)cc1,39%,56.1%,82.1%,38.4%,30.1%,81.9%,36.9%,-76.5% (active),88%,77.9%,55.3%,32.3%,,43.3%,,87.5%,-7.65% (active),-6.7% (active),36.8%
COc1cc2c(c(OC)c1OC)-c1ccc(N)c(=O)cc1[C@@H](NC(C)=O)CC2,11.8%,33.8%,34.2%,18%,29.3%,-54.3% (active),30.8%,25%,61.8%,51.4%,27.6%,40%,33.4%,27.5%,19.1%,-12.7% (active),21.6%,20.7%,
COC(OC)c1ccccc1,105%,91%,121%,99.3%,93.1%,107%,107%,88.2%,104%,103%,102%,85.4%,117%,102%,95.4%,132%,119%,108%,
COc1ccc2c(c1)cn1c3ccc(OC)cc3[nH]c(=O)c21,-84.4% (active),59.1%,12.3%,,-72.7% (active),4.14% (active),29.9%,-79.5% (active),61%,48.5%,-11.8% (active),-74.8% (active),-89.6% (active),-98.3% (active),,41.2%,-64.8% (active),-41.6% (active),-50.3% (active)
COc1ccc2c(c1)[nH]c(=O)c1c3cc(OC)ccc3cn21,4.49% (active),74.8%,25.8%,-47.6% (active),0.628% (active),5.31% (active),41.9%,-76.9% (active),62.3%,48.7%,32.7%,28.6%,,19.1%,41.3%,51.7%,-58.8% (active),26.2%,
